Nine molecules from PubChem BioAssay (NCATS) can be followed below.

Each structure is given as a SMILES string. Results filed as inconclusive are left out. A number with no mark means an inactive call. Activity calls are given as the source filed them. Calls follow the shape of the dose curve; as a rule, active = well fitted curve in the direction sought with a large enough effect; inconclusive = small, poorly fitted or top-dose-only effect, or another doubt; inactive = no such curve, though single readings can be large; an effect the other way counts as inactive or inconclusive.

For one experiment, the system named is CRL-7250. As to the kind of experiment: Cytotoxic Profiling of Annotated Libraries Using Quantitative High-Throughput Screening (AID 1296008). Also: nearly all actives have a fitted effect of over 60% in size. Also: potency is read from the fitted curve at half-maximal effect. Conditions: Five cell lines viability, CellTiter-Glo ATP luminescence, 48-72 h; max response: hits give low values. In short, it runs like this:
(§1)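 Compounds were pin-transferred onto cells and incubated 48 or 72 hr at 37 degree Celsius, 95% humidity. CellTiter-Glo was added, plates sat 10 min at room temperature, then ATP-coupled luminescence was imaged as the viability read-out.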

A further experiment deals with HEK293. Described as above. Conditions: Five cell lines viability, CellTiter-Glo ATP luminescence, 48-72 h; max response: hits give low values. In short, it runs like this: as §1
The next experiment concerns HaCat. The experiment is described as above. Conditions: Five cell lines viability, CellTiter-Glo ATP luminescence, 48-72 h; max response: hits give low values. In short, it runs like this:
as §1

The test system of a further experiment is KB-3-1. The description is as above. Conditions: Five cell lines viability, CellTiter-Glo ATP luminescence, 48-72 h; max response: hits give low values. The method, boiled down:
as §1

Experiment [1] concerns NIH3T3. Described as above. The note with it: Five cell lines viability, CellTiter-Glo ATP luminescence, 48-72 h; max response: hits give low values. In short, it runs like this:
as §1

For another experiment, the system named is MCC-13. The experiment in a line: qHTS assay to identify novel small-molecules to repurpose for Merkel cell carcinoma treatment (AID 1296009). Also: nearly all actives have a fitted effect of over 60% in size. Also: potency is read from the fitted curve at half-maximal effect. The note with it: MCC and control cell lines, CellTiter-Glo viability, 72 h; series mostly up to 46 µM. In short, it runs like this: (§2)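 Viability readout: ATP luminescence (CellTiter-Glo) after 72 hr drug exposure at 37 degree celsius. Dose-response format was 8 points for NPC and 11 points for MIPE; data normalized to in-plate controls.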

A further experiment relates to MCC-26. The experiment is described as above. The note with it: MCC and control cell lines, CellTiter-Glo viability, 72 h; series mostly up to 46 µM. The method, boiled down: as §2
A further experiment concerns MKL-1. The description is as above. The note with it: MCC and control cell lines, CellTiter-Glo viability, 72 h; series mostly up to 46 µM. In short, it runs like this: as §2
The subject of a further experiment is MKL-2. The description is as above. Conditions: MCC and control cell lines, CellTiter-Glo viability, 72 h; series mostly up to 46 µM. The method, boiled down: as §2
Experiment [2] has as its system NIH3T3. Described as above. The note with it: MCC and control cell lines, CellTiter-Glo viability, 72 h; at 44.8 µM (top of the series) unless noted. The method, boiled down: as §2
The next experiment has as its system UISO. The experiment is described as above. Conditions: MCC and control cell lines, CellTiter-Glo viability, 72 h; series mostly up to 46 µM. The method, boiled down:
as §2

In the next experiment the test system is WaGa. The description is as above. Conditions: MCC and control cell lines, CellTiter-Glo viability, 72 h; series mostly up to 46 µM. In short, it runs like this: as §2
A further experiment concerns C33A. As to the kind of experiment: Primary qHTS to identify gynecologic anti-cancer compounds using libraries of approved drugs and bioactive compounds (AID 1345084). Also: nearly all actives have a fitted effect of over 55% in size. The note with it: Gynecologic cancer cell panel viability, ATPlite luminescence, 48 h; series mostly up to 57.5 µM. The method, boiled down:
(§3)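 Cell viability after 48 h drug treatment, ATPlite luminescence readout; five doses.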

Another experiment concerns CASKI. The experiment is described as above. Conditions: Gynecologic cancer cell panel viability, ATPlite luminescence, 48 h; series mostly up to 57.5 µM. In short, it runs like this:
as §3

A further experiment deals with Es-2. The description is as above. Conditions: Gynecologic cancer cell panel viability, ATPlite luminescence, 48 h; series mostly up to 57.5 µM. The method, boiled down:
as §3

In a further experiment the test system is HeLa. Described as above. Conditions: Gynecologic cancer cell panel viability, ATPlite luminescence, 48 h; series mostly up to 57.5 µM. The method, boiled down:
as §3
% is scaled to controls: 0 for no effect and ±100 for the full control effect.

On to `C[C@H](CCC(=O)O)[C@H]1CCC2C3C[C@H](O)[C@@H]4C[C@H](O)CC[C@]4(C)C3CC[C@@]21C` (stereo partly drawn), for which the max response in the experiment with CRL-7250 was 3.11%; in the experiment on HEK293 it was 4.87%; with HaCat, -16.1%; in the experiment on KB-3-1, 6.35%. The outcome in the experiment with NIH3T3 [1] and with NIH3T3 [2] was inactive. For the same molecule, the Potency entry with MCC-13, in the experiment with MCC-26, with MKL-1, with MKL-2, in the experiment with UISO and with WaGa was “inactive” each time.
With `CC(=O)O[C@H]1C[C@@H]2CC[C@H]3[C@H]4C[C@H]([N+]5(C)CCCCC5)[C@@H](OC(C)=O)[C@@]4(C)CC[C@@H]3[C@@]2(C)C[C@H]1N1CCCCC1`, the max response in the experiment with CRL-7250 was -4.19%; in the experiment with HEK293 it was 2.19%; in the experiment with HaCat, -11.8%; with KB-3-1 it was 2.79%; with NIH3T3 [1], 4.95%. For the same molecule, the Potency result in the experiment on MCC-13, in the experiment on MCC-26, with MKL-1, with MKL-2, with UISO and in the experiment with WaGa was “inactive” each time.
In the case of `CCOC(=O)C=C[C@H](C[C@@H]1CCNC1=O)NC(=O)[C@@H](CC(=O)[C@@H](NC(=O)c1cc(C)on1)C(C)C)Cc1ccc(F)cc1`, the max response is -2.35% with CRL-7250; -0.69% in the experiment with HEK293; -7.58% with HaCat; 4.76% with KB-3-1; 0.598% in the experiment on NIH3T3 [1]. Further, the Potency entry in the experiment with MCC-13, in the experiment on MCC-26, in the experiment on MKL-1, in the experiment with MKL-2, in the experiment with UISO and in the experiment with WaGa was “inactive” throughout.
Regarding `C[C@@H]1[C@H](C)CC[C@]2(C(=O)O)CC[C@]3(C)C(=CC[C@@H]4[C@@]5(C)C[C@@H](O)[C@H](O)[C@@](C)(CO)[C@H]5CC[C@]43C)[C@@H]12`, the values for the max response with CRL-7250, with HEK293 and in the experiment on HaCat were -10.9%, -10.4% and 2.03%, respectively. For the same molecule, the molecule was classed as inactive in the experiment on KB-3-1, in the experiment on NIH3T3 [1] and with NIH3T3 [2]. Further, the Potency result with MCC-13, in the experiment on MCC-26, in the experiment with MKL-1, with MKL-2, with UISO and in the experiment on WaGa was “inactive” in each case.
Consider `CC(C)(O)Cn1c(NC(=O)c2ccc(-c3cn[nH]c3)s2)nc2cc(CN3CCOCC3)ccc21`, for which the Potency with CRL-7250 is 1660 nM (active); with HEK293 it was 526 nM (active); in the experiment with HaCat, 1320 nM (active); with KB-3-1 it was 1050 nM (active); in the experiment with NIH3T3 [1], 2350 nM (active); in the experiment with MCC-13 it was 2960 nM (active). The Potency with MCC-26 was 4690 nM (active); in the experiment on MKL-1, 1180 nM (active); in the experiment with MKL-2 it was 14800 nM (active); in the experiment on UISO it was 1870 nM (active).
For `CCC[C@H]1C[C@H](C(=O)N[C@@H]([C@@H]2O[C@@H](SC)[C@@H](O)[C@@H](O)[C@@H]2O)[C@H](C)Cl)N(C)C1`, the max response in the experiment with CRL-7250 is -6.31%; in the experiment with HEK293 it was -2.02%; in the experiment with HaCat, -10.7%; with KB-3-1, 0.31%; in the experiment on NIH3T3 [1], -6.56%. For the same molecule, the Potency entry with MCC-13, in the experiment with MCC-26, with MKL-1, with MKL-2, with UISO and with WaGa was “inactive” each time. The Potency result in the experiment on C33A, in the experiment with CASKI, with Es-2 and with HeLa was “inactive” throughout.
As for `COc1cccc2c1C(=O)c1c(O)c3c(c(O)c1C2=O)C[C@@](O)(C(=O)CO)C[C@H]3O[C@H]1C[C@H](N)[C@H](O)[C@H](C)O1`, the Potency is 418 nM (active) with CRL-7250; 59 nM (active) in the experiment with HEK293; 264 nM (active) in the experiment with HaCat; 526 nM (active) in the experiment with KB-3-1; 2640 nM (active) with MCC-13; 2350 nM (active) with MCC-26. In addition, the results for the Potency in the experiment on MKL-1 and in the experiment with WaGa were 118 nM (active) and 74.3 nM (active), respectively.
As for `Nc1nc(=O)n([C@H]2C[C@H](O)[C@@H](CO)O2)cc1F`, the molecule was called inactive with CRL-7250. For the same molecule, the Potency is 74.3 nM (active) in the experiment on HEK293; 11.8 nM (active) in the experiment on HaCat; 11800 nM (active) with KB-3-1; 8.3 nM (active) in the experiment with NIH3T3 [1]; 209 nM (active) in the experiment on UISO; 93.5 nM (active) in the experiment with WaGa. Moreover, the Potency entry in the experiment on MCC-26 and in the experiment on MKL-2 was “inactive” each time.
`CN[C@H]1[C@@H](O)[C@@H]2O[C@@H]3O[C@H](C)CC(=O)[C@]3(O)O[C@@H]2[C@@H](NC)[C@H]1O`: the max response in the experiment on CRL-7250 was 4.26%; in the experiment on HEK293, -3.13%; in the experiment on HaCat, -0.114%; with NIH3T3 [1], 4.68%. Besides, the molecule was classed as inactive with KB-3-1. In addition, the Potency result in the experiment with MCC-13 is “inactive”. Also, the Potency was 166 nM (active) in the experiment on MKL-1, 2960 nM (active) in the experiment with MKL-2, 3720 nM (active) in the experiment with UISO and 296 nM (active) in the experiment with WaGa.
